# Records with an inconclusive call do not appear. A call without a number means that no potency is given here. Calls of active or inactive are those of the source. Calls come from the whole dose curve; as a rule, active = well fitted inhibition curve with a large enough effect; inconclusive = small, poorly fitted or top-dose-only effect; inactive = flat fitted curve, though single readings scatter.
# Assay: P-glycoprotein substrates identified in KB-8-5-11 adenocarcinoma cell line, qHTS therapeutic library screen (AID 1346987); note: nearly all actives have a fitted effect of over 65% in size
# Settings: KB-8-5-11 (P-gp overexpressing) viability, CellTiter-Glo, 72 h; series mostly up to 44.5 µM
# Procedure, shortened: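 Steps: plate 500 KB-8-5-11 cells/well in DMEM + 10% FCS (colchicine removed); pin compounds in dose-response; incubate 72 h, 37 degree C, 5% CO2; add CellTiter-Glo, 5 min; read luminescence.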
row,SMILES,Potency
1,CCCCCCCCCCCCCCCCCCOCC(COP(=O)([O-])OCC[N+](C)(C)C)OC (stereo unspecified),inactive
2,CCCCCCCCCCCCCCCCCC(=O)OCC(C)O (stereo unspecified),inactive
3,O=C(O)c1ccc(NC2OC[C@@H](O)[C@H](O)[C@H]2O)cc1 (stereo partly specified),inactive
4,CC(/C=C/C=C(\C)C(=O)O[C@@H]1O[C@H](CO[C@@H]2O[C@H](CO)[C@@H](O)[C@H](O)[C@H]2O)[C@@H](O)[C@H](O)[C@H]1O)=C\C=C\C=C(C)\C=C\C=C(/C)C(=O)O[C@@H]1O[C@H](CO[C@@H]2O[C@H](CO)[C@@H](O)[C@H](O)[C@H]2O)[C@@H](O)[C@H](O)[C@H]1O,inactive
5,C[C@@H]1O[C@@H](OC[C@H]2O[C@@H](Oc3c(-c4ccc(OCCO)c(OCCO)c4)oc4cc(OCCO)cc(O)c4c3=O)[C@H](O)[C@@H](O)[C@@H]2O)[C@H](O)[C@H](O)[C@H]1O,inactive
6,C[Se]CC[C@H](N)C(=O)O,inactive
7,COc1ccc2cc([C@H](C)CO)ccc2c1,inactive
8,CN(Cc1ccccc1)Cc1ccccc1,inactive
9,FC(F)(F)C(F)(F)C(F)(F)C(F)(F)C(F)(F)C(F)(F)F,inactive
10,C=CC(=O)O,inactive
11,CCc1ncnc2cc(OC)c(OC)cc12,inactive
12,CC(C)(CO)[C@@H](O)C(=O)NCCC(=O)NCCSSCCNC(=O)CCNC(=O)[C@H](O)C(C)(C)CO,inactive
13,NC[C@H]1O[C@H](O[C@H]2[C@H](O)[C@@H](O[C@H]3O[C@H](CO)[C@@H](O)[C@H](N)[C@H]3O)[C@H](N)C[C@@H]2N)[C@H](N)C[C@@H]1O,inactive
14,CC(=O)Oc1cc(C(F)(F)F)ccc1C(=O)O,inactive
15,NC[C@H]1O[C@H](O[C@H]2[C@H](O)[C@@H](O[C@H]3O[C@H](CO)[C@@H](O)[C@H](N)[C@H]3O)[C@H](N)C[C@@H]2N)[C@H](O)[C@@H](O)[C@@H]1O,inactive
16,CCOC(=O)c1c[nH]c2cc(OCC(C)C)c(OCC(C)C)cc2c1=O,inactive
17,CC(C)Cc1ccc([C@@H](C)C(=O)NS(C)(=O)=O)cc1,inactive
18,O=C(O)COc1ccccc1/C=N/NC(=O)c1ccncc1,inactive
19,CC[C@H]1OC(=O)[C@H](C)[C@@H](O[C@H]2C[C@@](C)(OC)[C@@H](O)[C@H](C)O2)C(C)[C@@H](O[C@@H]2O[C@H](C)C[C@H](N(C)C)[C@@H]2O)[C@](C)(OC)C[C@@H](C)C(=O)[C@H](C)[C@@H](O)[C@]1(C)O (stereo partly specified),inactive
20,F[Si-2](F)(F)(F)(F)F,inactive
21,CN[C@@H]1[C@@H](O)[C@@H](O[C@@H]2[C@@H](O)[C@H](O[C@H]3O[C@H](CN)[C@@H](O)[C@H](O)[C@H]3O)[C@@H](N)C[C@H]2NC(=O)C(O)CN)OC[C@]1(C)O (stereo partly specified),inactive
22,Cc1nc(NS(=O)(=O)c2ccc(N)cc2)nc(C)c1Br,inactive
23,CC1C(=O)CC2C3(C)CCC2(C(C)C(=O)O)C(=O)C13 (stereo unspecified),inactive
24,N[C@H](CC(=O)O)C(=O)O,inactive
25,C=CC1=C(C(=O)O)N2C(=O)[C@@H](NC(=O)/C(=N\O)c3csc(N)n3)[C@H]2SC1 (stereo in doubt),inactive
26,CC(=O)N[C@@H](C=O)[C@@H](O)[C@H](O)[C@H](O)CO,inactive

# From PubChem BioAssay (NCATS)
